Data on 91 compounds can be found in PubChem BioAssay AID463173 (ICCB-Longwood Screening Facility, Harvard Medical School, 2010).

The structures appear in SMILES notation. Screen size: about 52,000 compounds; about 4,300 (8.3%) were called active. Cut-off read from the data, not from the text of the source: active = survival mostly below about 52% (no sharp cut-off); inactive = mostly above about 56%. Only a selection was taken, and actives are over-represented in it overall.

The subject of this experiment is DeltatarO mutant. The experiment is described as follows: growth inhibition of S. aureus wild type versus tarO mutant, primary screen, teichoic acid synthesis inhibitors, RN4220, OD600 (AID 463173). The following applies: OD600, 18 h, active compounds read low, screened at 18.75 µg/mL (by protocol).
In the case of `COc1cccc(CNC(=O)CCC(=O)N2CC3CCCN3c3ccccc32)c1` (stereo unspecified), the survival was 66% (inactive). For `Cc1ccc(NC(=O)c2cc(S(=O)(=O)NC3CCCCCC3)ccc2F)cc1F`, the survival is 92% (inactive). As for `COc1ccc(C)cc1NC(=O)NCc1ccc2c(c1)CCN2C(=O)c1ccccc1`, the survival is 105% (inactive). In the case of `COc1ccc(Cn2c(C(=O)O)c(CNCCc3ccccc3Cl)c3ccc(C)cc32)cc1` it was 80% (inactive); in that of `CC(C)CC(=O)Nc1nnc2n1CCS2`, 99% (inactive). In the case of `OC(CC#CCN1CCOCC1)(c1ccccc1)c1ccccc1` it was 83% (inactive); in that of `COc1ccccc1NC(=O)COc1ccc(-c2nn(C)c(=O)c3ccccc23)cc1`, 37% (active); in that of `CCC(C(=O)Nc1ccc(F)cc1F)n1nc(-c2ccccc2)c2c(c1=O)CCCC2` (stereo unspecified), 38% (active).

For `O=C(NCc1ccco1)C(c1ccco1)N(C(=O)Cn1nnc2ccccc21)c1ccccc1` (stereo unspecified), the survival is 65% (inactive). With `CC(=O)c1ccc(N2CCN(C(=O)CCn3cnc4onc(-c5ccc(F)cc5)c4c3=O)CC2)cc1`, the survival is -5% (active). In the case of `Cc1noc(Cn2c(=O)c3cc4c(cc3n(CC(=O)Nc3cccc(Cl)c3)c2=O)OCO4)n1` it was 122% (inactive).

With `CS(=O)(=O)N1CCC(N2CCN(Cc3ccccc3)C(=O)C2=O)CC1`, the survival is 91% (inactive). The same measure for `COc1ccc(N2CCN(CCCNC(=O)c3sc4ncccc4c3-n3cccc3)CC2)cc1`: 101% (inactive).

For the compound `CCCC(=O)Nc1nc2c(s1)CC(C(C)(C)C)CC2` (stereo unspecified), the survival is 14% (active). Turning to `CCCOC(=O)c1ccc2c(c1)C(=O)N(c1ccccc1)C2=O`, the survival was 78% (inactive). The same measure for `COc1cc(Cl)c(C)cc1NC(=O)c1ccc2c(SCC(=O)O)c3c(nc2c1)CCCC3`: 41% (active); for `CN1CCN(c2ccc(-c3nc(-c4ccccc4)no3)cc2[N+](=O)[O-])CC1`: 41% (active). As to `Cc1ccc(OCCCC(=O)Nc2sc3c(c2C(N)=O)CCCC3)cc1`, the survival is 53% (inactive). The same measure for `COc1cccc(-c2cc(C(=O)Nc3ccn(Cc4ccc(C)cc4)n3)no2)c1`: 33% (active); for `O=C(Nc1ccc(Cl)c(Cl)c1)c1cc(S(=O)(=O)N2CCN(c3cccc(Cl)c3)CC2)ccc1F`: 68% (inactive); for `CCNC(=O)C1CCCN(c2nn3cc(-c4ccc(C)cc4)nc3s2)C1` (stereo unspecified): 74% (inactive). The same measure for `COc1cccc(CNC(=O)Cn2c(=O)n3nc(-c4cccc(F)c4)nc3c3ccccc32)c1`: 77% (inactive). The same measure for `COc1ccc(C2C(C(=O)Nc3ccccc3)=C(C)Nc3nc(SCC(=O)c4ccc(C)cc4)nn32)cc1` (stereo unspecified): 71% (inactive). Take `CCN1CCN(CCCNC(=O)c2cnn(-c3ccc(OC)cc3)c2C2CCN(C(=O)OC(C)(C)C)CC2)CC1`: the survival is 95% (inactive). In the case of `Cc1ccc2c(c1)c(N1CCCC1=O)c(C(=O)Nc1ccc(F)cc1F)n2C` it was 71% (inactive); in that of `Cc1noc2ncnc(N3CCCC(C(=O)Nc4cccc(C(F)(F)F)c4)C3)c12` (stereo unspecified), 93% (inactive); in that of `Cc1c(C(=O)N2CCC(C)CC2)c(S(=O)(=O)NCc2ccc(Cl)cc2)c(C)n1C`, 128% (inactive). The same measure for `CCC(CC)c1nc2ccccc2c(=O)[nH]1`: 98% (inactive). Take `COc1ccc(-c2cn3c(n2)sc2cc(C(=O)NC4CCCCCC4)ccc23)cc1`: the survival is 73% (inactive). Turning to `CCOc1ccc(-c2c(C)nn3c(-c4ccccc4)c(C(=O)NCCOC)cnc23)cc1OCC`, the survival is -5% (active). The same measure for `Cc1ccccc1NC(=O)Cn1c(SCC(=O)Nc2ccc(F)cc2)nc2ccccc21`: 95% (inactive); for `Cc1ccc(-c2nnc(Nc3cccc(O)c3)c3ccccc23)cc1S(=O)(=O)N1CCN(C)CC1`: 97% (inactive).

As to `COc1ccc(Br)c2c1-c1nc(NC(=O)c3ccccc3F)sc1C2`, the survival was 69% (inactive).

`Cc1cc(C)n(-c2nc3ccccc3nc2Nc2ccc(N(C)C)cc2)n1`: the survival was -2% (active). The same measure for `Cc1ccc(C(=O)Nc2nc(-c3nnn(-c4cccc(Cl)c4C)c3C)ns2)cc1C`: 124% (inactive). In the case of `COC(=O)C1(C)NC(c2ccc(OC)cc2)C2C(=O)N(c3ccccc3)C(=O)C21` (stereo unspecified) it was 80% (inactive). The same measure for `CCOc1ccc(-n2c(=O)c3c(C)c(C)sc3n(Cc3cc(=O)n4cc(Cl)ccc4n3)c2=O)cc1`: 69% (inactive); for `COc1cccc(NC(=O)c2oc3ccccc3c2NC(=O)c2cc3ccccc3o2)c1`: 51% (inactive); for `O=C(Cn1cc(SCc2ccc(C(F)(F)F)cc2)c2ccccc21)N1CCCC1`: 55% (inactive).

`COc1ccc(-c2ccnc3c(-c4ccc(F)cc4)c(C)nn23)cc1OC`: the survival was 88% (inactive).

Take `COc1cccc(-c2nnc(SCC(=O)N3c4ccccc4Sc4ccccc43)o2)c1`: the survival is 35% (active). The same measure for `Cc1ccc(-c2cn3c(n2)sc2cc(C(=O)NC4CCCCC4)ccc23)cc1`: 68% (inactive). As to `COc1ccc(CCNC(=S)N(Cc2ccco2)Cc2cc3cc(OC)c(OC)cc3[nH]c2=O)cc1OC`, the survival was 73% (inactive).

With `COc1cc(NC(=O)C2CCN(c3cnc4ccccc4n3)CC2)cc(OC)c1OC`, the survival was -5% (active). In the case of `CCc1ccc(C(c2ccccc2)c2c(C)[nH]c3ccccc23)s1` (stereo unspecified) it was 25% (active); in that of `CCN1C(=O)c2ccccc2Sc2ccc(NC(=O)Nc3cc(C)cc(C)c3)cc21`, 67% (inactive); in that of `COC(=O)CN1C(=O)CSc2ccc(S(=O)(=O)Nc3ccc(Cl)cc3C)cc21`, 124% (inactive). In the case of `Cc1ccc(S(=O)(=O)CCc2nnc(NC(=O)CCCC(=O)Nc3cc(C)on3)s2)cc1` it was 104% (inactive); in that of `COc1ccc(CNC(=O)CSc2nc3cc4c(cc3cc2C#N)OCCO4)cc1`, 96% (inactive); in that of `COc1ccc(NC(=O)CSc2oc(-c3ccc(F)cc3)nc2S(=O)(=O)c2ccc(C)cc2)c(OC)c1`, 61% (inactive). In the case of `Cc1ccc(-c2nc(SCC(=O)Nc3cc(C)on3)c3c(=O)n(C)c(=O)n(C)c3n2)cc1` it was 83% (inactive); in that of `CCc1cccc(C)c1NC(=O)CN1C(=O)c2c(c3ccccc3n2C)C1c1ccc(OC)cc1` (stereo unspecified), 83% (inactive).

In the case of `O=C(CN1C(=O)C2(SCC(=O)N2c2cccc(Cl)c2)c2ccccc21)NCCc1ccccc1` (stereo unspecified), the survival is 104% (inactive). In the case of `O=C(NCCc1ccc(Cl)cc1)c1ccc(Cn2c(=O)c3cccn3c3cccnc32)cc1` it was 43% (active); in that of `O=C(Oc1cccc(-n2cnnn2)c1)C1CCCCC1`, 94% (inactive). The same measure for `COc1ccccc1CNC(=O)Cn1ncc2c(=O)oc3ccc(C)cc3c21`: 78% (inactive); for `COc1cccc(C(=O)NC2CC(=O)N(c3ccc4c(c3)OCCO4)C2)c1OC` (stereo unspecified): 107% (inactive). The same measure for `CCN1C(C(=O)c2ccccc2)=C(OC(=O)COc2ccc(C)cc2)c2ccccc2S1(=O)=O`: 79% (inactive).

Take `COc1ccc(N2CCN(CCCNC(=O)c3cc(Nc4ccc(OC)cc4OC)nc4ccccc34)CC2)cc1`: the survival was 87% (inactive).

Turning to `COc1ccc(Br)cc1C(=O)Nc1ccc2oc(-c3cccnc3)nc2c1`, the survival is 117% (inactive). The same measure for `CCOC(=O)c1ccc(NS(=O)(=O)c2cn(C)c(C)n2)cc1`: 69% (inactive).

In the case of `N#CC(C#N)=Cc1cn(CCOc2ccc3c(c2)OCO3)c2ccccc12`, the survival is 98% (inactive).

Regarding `COc1cc(CN2CCN(C(=O)c3cccc4ccccc34)CC2)cc(OC)c1OC`, the survival is 72% (inactive). On to `COc1ccc(-c2cc(C(=O)NC(C)c3ccccc3)c3cc(C(C)C)ccc3n2)cc1` (stereo unspecified), for which the survival is 101% (inactive). In the case of `CCC(c1nnnn1CCc1ccccc1)N(Cc1ccco1)Cc1cc2cc(C)ccc2[nH]c1=O` (stereo unspecified) it was 62% (inactive); in that of `CCCOC(=O)c1cccc(Nc2nc(C(=O)OCC)nc3ccccc23)c1`, 20% (active); in that of `Cc1nn(CCC(=O)Nc2cc(F)ccc2F)c(=O)c2nn(-c3ccccc3)c(C)c12`, 99% (inactive). The same measure for `COCCCNS(=O)(=O)c1cc(-c2onc(C)c2C)ccc1OC`: 115% (inactive); for `Cc1ccc2oc(-c3cc(NC(=O)c4ccco4)ccc3Cl)nc2c1`: 0% (active). The same measure for `Cc1cc(C)cc(OCCSc2nc(-c3ccc(C(C)(C)C)cc3)nc3cc(=O)[nH]n23)c1`: 83% (inactive); for `Cc1c(C(=O)Nc2ccc(F)cc2)sc2nc[nH]c(=O)c12`: 122% (inactive).

With `COc1ccccc1CNc1ncnc2c1nc1n2CCCC1`, the survival was 80% (inactive). As for `COc1cc2nc(NCc3ccccc3Cl)n3nc(-c4cccnc4)nc3c2cc1OC`, the survival is 105% (inactive). `CC(=O)OC(COc1ccccc1)Cn1cnc2cc(C)c(C)cc21` (stereo unspecified): the survival is 140% (inactive). On to `COc1ccc(Cc2nnc(SCC(=O)N3CCCC3)o2)cc1`, for which the survival is 83% (inactive). In the case of `Cc1oc(-c2ccc(C(=O)NCc3ccccc3)cc2)nc1CS(=O)(=O)c1ccccc1` it was 88% (inactive); in that of `Cc1cc2oc(C(=O)Nc3ccc(S(N)(=O)=O)cc3)cc(=O)c2cc1C`, 70% (inactive); in that of `Cc1cc(C)c(CSc2nnc(C)n3c2cc2occc23)c(C)c1`, 40% (active). The same measure for `COc1ccc(CNC(=O)Cn2nc3c(cc2=O)CCCC3)cc1`: 46% (active); for `COc1ccc(-n2c(=O)c3ccc(C(=O)NCc4ccc(C)cc4)cc3n(Cc3ccc(F)cc3Cl)c2=O)cc1`: 99% (inactive); for `CCc1ccc2c(c1)c(=O)c(S(=O)(=O)c1ccccc1)cn2CC(=O)Nc1ccc(OC)cc1`: 76% (inactive). As to `CCCCNC(=O)c1cc2n(n1)CCCN(Cc1ccc(C)cc1)C2=O`, the survival was 32% (active).

As for `CCS(=O)(=O)N1CC(=O)N(c2ccc(Cl)cc2)C(C)(C(=O)NC2CCCCC2)C1` (stereo unspecified), the survival is 96% (inactive). The same measure for `CN(CCC(N)=O)Cc1ccccc1`: 75% (inactive); for `CCOC(=O)c1noc2nc(C)n(CC(=O)Nc3cccc(OC)c3)c(=O)c12`: 108% (inactive). The same measure for `CCCN(C(=O)CCc1nc(-c2ccc(C)cc2)no1)c1ccc(OCC)cc1`: -4% (active); for `CC(=O)c1ccc(NC(=O)CSc2nc(C3CCCC3)nc3c2c(=O)n(C)c(=O)n3C)cc1`: 78% (inactive); for `CCOc1ccc(NC(=O)CC2C(=O)N(c3ccc(Cl)cc3)C(=O)N2Cc2cccs2)cc1` (stereo unspecified): 81% (inactive). The same measure for `COc1ccc(-c2nc3ccccc3n2Cc2ccc(Cl)cc2)cc1`: 6% (active); for `CCN(CC)c1ccc(NC(=O)CCS(=O)(=O)c2cc3c(cc2Cl)NC(=O)CO3)c(C)c1`: 86% (inactive). For the compound `CCOc1cccc2cc(-c3cn4c(n3)sc3ccccc34)c(=O)oc12`, the survival was 72% (inactive).
